# In PubChem BioAssay (NCATS):
# “And” between values parts separate entries of the source, which are not always exact repeats. Equal entries are not always repeated. Records with an inconclusive call do not appear. Values without a mark were called inactive. The source made the active and inactive calls. Calls come from the whole dose curve; as a rule, active = well fitted inhibition curve with a large enough effect; inconclusive = small, poorly fitted or top-dose-only effect; inactive = no such curve, though single readings can be large or run the other way.
# Experiment: Primary qHTS for inhibitors of nuclear receptor binding SET domain protein 2 (NSD2) in an RCH-ACV wild type WT cells (2C) (AID 1645877); note: nearly all actives have a fitted effect of over 70% in size
# Conditions: RCH-ACV (leukaemia line) NSD2 WT (2C) viability, CellTiter-Glo, 72 h; series mostly up to 44.9 µM; activity change, negative = cell killing: at the top concentration
# % is set by controls: 0 for no effect and ±100 for the full control effect; potency is the fitted concentration of half-maximal effect.
SMILES,Potency,"activity change, negative = cell killing"
Cc1cc2c(F)c(Oc3ncnn4cc(OCC(C)OC(=O)C(C)N)c(C)c34)ccc2[nH]1 (centres undefined),8.33 µM (active),–
CC(=O)O[C@@]12CO[C@@H]1C[C@H](O)[C@@]1(C)C(=O)[C@H](O)C3=C(C)[C@@H](OC(=O)[C@H](O)[C@@H](NC(=O)OC(C)(C)C)c4ccccc4)C[C@@](O)([C@@H](OC(=O)c4ccccc4)C12)C3(C)C (some centres undefined),0.0032 µM (active),–
C=C1C(=O)OC2/C=C(\COC(C)=O)CC/C=C(\C=O)CC(OC(=O)CC(C)C)C12 (centres undefined),1.59 µM (active),–
C=C1C(=O)O[C@@H]2C[C@H](C)[C@@H]3CC(=O)[C@H](O)[C@@]3(C)C[C@H]12,10.3 µM (active),–
CC(=O)O[C@H]1CC(C)(C)CC2[C@]13CO[C@@]21CCC2[C@@]4(C)CC[C@H](O[C@@H]5OC[C@H](O[C@@H]6O[C@H](CO)[C@@H](O)[C@H](O)[C@H]6O[C@@H]6OC[C@@H](O[C@@H]7O[C@H](CO)[C@@H](O)[C@H](O)[C@H]7O)[C@H](O)[C@H]6O)[C@H](O)[C@H]5O[C@@H]5O[C@H](CO)[C@@H](O)[C@H](O)[C@H]5O)[C@@](C)(CO)C4CC[C@@]2(C)[C@]1(C)C[C@H]3O (some centres undefined),2.18 µM (active),–
COc1cc(/C=C/C(=O)NCCn2c(C(F)(F)F)cc3ccccc32)cc(OC)c1OC,–,-85%
C=C1C(=O)OC2/C=C(\CO)CC/C=C(\C=O)C(O)C(OC(=O)C(C)CC)C12 (centres undefined),2.01 µM (active),–
COC(=O)C1=COC(O[C@@H]2O[C@H](CO[C@@H]3O[C@H](COC(=O)/C=C\c4ccc(O)cc4)[C@@H](O)[C@H](O)[C@H]3O)[C@@H](O)[C@H](O)[C@H]2O)C2C(CO)=CCC12 (some centres undefined),–,-10.5% [at 17.3 µM]
CC1(C)CCCC2(C)C1C(OC(=O)/C=C/C=C/C=O)C=C1COC(=O)C12O (centres undefined),3.55 µM (active),–
CC(=O)OC1[C@H]2[C@@H](C[C@@H](C)[C@@H]3C=CC(=O)[C@@]13C)OC(=O)[C@@H]2C (some centres undefined),7.28 µM (active),–
COc1ccc(C(=O)O[C@H]2C=COC=C3C=C4C(=O)N(C)C(=S)C(=O)N4[C@@H]32)cc1Oc1cc(C=O)ccc1O,2.82 µM (active),–
C/C(=C/CO)CCC1C(C)CCC2C(C)(C)CCCC12C (centres undefined),–,-14.3%
C/C=C(\C)C(=O)O[C@H]1C=CC(=O)O[C@H]1/C=C/[C@@H](O)[C@H](C)O,5.78 µM (active),–
CC(C)C[C@@H](N)C(=O)N[C@H]1C(=O)N[C@@H](CC(N)=O)C(=O)N[C@H]2C(=O)N[C@H]3C(=O)N[C@H](C(=O)N[C@H](C(=O)O)c4cc(O)cc(O)c4-c4cc3ccc4O)[C@H](O)c3ccc(c(Cl)c3)Oc3cc2cc(c3O[C@@H]2O[C@H](CO)[C@@H](O)[C@H](O)[C@H]2O[C@H]2C[C@](C)(N)[C@H](O)[C@H](C)O2)Oc2ccc(cc2Cl)[C@H]1O,–,-5.64% [at 17.3 µM]
C=C[C@@]1(C)C=C2C(=O)C(O)=C3[C@](C)(C(=O)O)CC[C@@H]4C[C@]34[C@]2(O)C(=O)C1,2.53 µM (active),–
Cn1ncc2cc(-c3cnc(N)c(Cl)c3N3CCC4(CCNC4=O)CC3)ccc21,0.0934 µM (active),–
O=C(NO)c1ccc(CC(=O)N(CCO)c2ccccc2)cc1,14.5 µM (active),–
Nc1c(S(=O)(=O)c2ccccc2)c2nc3ccccc3nc2n1-c1ccc(F)cc1,–,-0.984%
C[C@@H]1O[C@@H](O[C@H]2[C@H](OC(=O)[C@]34CCC(C)(C)C[C@H]3C3=CCC5[C@@]6(C)C[C@H](O)[C@H](O[C@@H]7O[C@H](CO)[C@@H](O)[C@H](O)[C@H]7O)[C@](CO)(C(=O)O)C6CC[C@@]5(C)[C@]3(C)C[C@H]4O)OC[C@H](O)[C@@H]2O)[C@H](O)[C@H](O)[C@H]1O[C@@H]1OC[C@@H](O)[C@H](O[C@@H]2OC[C@](O)(CO)[C@H]2O)[C@H]1O (some centres undefined),0.547 µM (active),–
C=C1C(=O)O[C@@H]2[C@H]1CC[C@H](C)[C@]1(CCC(=O)O1)C2(C)O (some centres undefined),14.5 µM (active),–
O=S(=O)(NCc1ccccn1)c1ccc(Br)c2ccccc12,–,-22.2%
CC(=O)O[C@H]1CC(C)(C)CC2[C@]13CO[C@@]21CCC2[C@@]4(C)CC[C@H](O[C@@H]5OC[C@H](O[C@@H]6O[C@H](CO)[C@@H](O)[C@H](O)[C@H]6O[C@@H]6OC[C@@H](O)[C@H](O)[C@H]6O)[C@H](O)[C@H]5O[C@@H]5O[C@H](CO)[C@@H](O)[C@H](O)[C@H]5O)[C@@](C)(CO)C4CC[C@@]2(C)[C@]1(C)C[C@H]3O (some centres undefined),3.88 µM (active),–
CC1CCCC[C@H]2C(=O)C=C[C@H](O)[C@@H]2CC(=O)O1 (some centres undefined),2.05 µM (active),–
C=C(C)C(=O)O[C@H]1[C@H]2C(=C)C(=O)O[C@@H]2C[C@@H](C)[C@@H]2O[C@@H]2C(=O)[C@](C)(O)[C@@H]1OC(=O)C(=C)C,1.26 µM (active),–
C=C(C(=O)O[C@H]1C/C(C)=C/CC/C(CO)=C/[C@H]2OC(=O)C(=C)[C@H]12)C(O)CO (some centres undefined),2.84 µM (active),–
Cn1sc(=O)n(Cc2ccccc2)c1=O,2.58 µM (active) and 11.6 µM (active),–
CC1CC(=O)C2=C(C1)C1OC1C1(O)C2C(=O)c2cccc(O)c2C1O (centres undefined),–,-94.9%
Cc1cc2c(cc1N1C(=O)c3cccc4c(CCCO)ccc(c34)C1=O)n(C)c(=O)n2C,0.608 µM (active),–
COC(=O)CC[C@@H](C)C1CCC2C3CCC4C[C@H](OC(C)=O)CCC4(C)C3C[C@H](O)C21C (some centres undefined),–,-3.27%
